Test [1] addresses Progesterone receptor (Homo sapiens) (UniProt P06401). As to the kind of experiment: qHTS assay to identify small molecule agonists of the progesterone receptor (PR) signaling pathway (AID 1346784; calls by dose curve; also: nearly all actives have a fitted effect of over 30% in size). In a few lines:
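Beta-lactamase reporter read-out: after 16 hr compound treatment at 37C and a further 2 hr at room temperature with LiveBLAzer B/G FRET substrate, fluorescence was measured in PR-UAS-bla HEK 293T cells grown in 2% charcoal-stripped serum.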
In general terms: In qHTS, concentration-response curves come from the screen itself.

The nature of test [2]: qHTS assay to identify small molecule antagonists of the progesterone receptor (PR) signaling pathway - cell viability counter screen (AID 1346798). Also: nearly all actives have a fitted effect of over 50% in size. Also: potency is read from the fitted curve at half-maximal effect. As to activity change, negative = cytotoxicity: series mostly up to about 92 µM. In a few lines: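 HEK293T PR-UAS-bla, 2% charcoal-stripped FBS; 4 hr pre-plate; cpd + R5020, 16 h 37C; LiveBLAzer read first; then CellTiter-Glo 30 min RT, luminescence.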
The nature of test [3]: qHTS assay to identify small molecule agonists of the TGF-beta/Smad signaling pathway - cell viability counter screen (AID 1346829). Also: nearly all actives have a fitted effect of over 45% in size. Also: potency is read from the fitted curve at half-maximal effect. As to activity change, negative = cytotoxicity: top concentration of the series differs between compounds. The essentials: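 HEK 293T SBE-bla line, 5 hr compound exposure at 37 C, multiplexed CellTiter-Glo viability read by luminescence.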
Test [4] addresses Thyrotropin-releasing hormone receptor (Homo sapiens) (UniProt P34981). In words: qHTS assay to identify small molecule antagonists of the thyrotropin-releasing hormone receptor (TRHR) signaling pathway (AID 1346877; active = well fitted inhibition curve with a large enough effect in the repeat runs, not every such curve was filed as active; also: potency is read from the fitted curve at half-maximal effect; as to activity, negative = inhibition: series mostly up to about 51 µM). In a few lines: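 Kinetic fluorescence (3 min, 1 s resolution) following stimulation with TRH at 1 nM final; HEK293 cells bearing human TRHR; 5 min compound preincubation at RT; concentration-response over 15 points, triplicates.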

The target is the same in test [5]. As to the kind of experiment: qHTS assay to identify small molecule agonists of the thyrotropin-releasing hormone receptor (TRHR) signaling pathway (AID 1346891; calls by dose curve; also: potency is read from the fitted curve at half-maximal effect; as to activation: series mostly up to about 58 µM). In a few lines:
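Intracellular calcium rise, read as fluorescence every second for 3 min, served as the agonist signal in dye-loaded HEK293 cells expressing TRHR; each compound ran at 15 concentrations in triplicate.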

The target of test [6] is Progesterone receptor (Homo sapiens) (UniProt P06401). In words: qHTS assay to identify small molecule antagonists of the progesterone receptor (PR) signaling pathway (AID 1346795; active = well fitted inhibition curve with a large enough effect in the signal ratio in the repeat runs, not every such curve was filed as active; the % refers to the signal ratio; also: potency is read from the fitted curve at half-maximal effect). In a few lines:
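Read-out is fluorescence from the LiveBLAzer B/G FRET substrate, cleaved by a UAS-controlled beta-lactamase in PR-UAS-bla HEK293T cells after 16 hr exposure to compound plus 1 nM promegestone (final), followed by 2 hr at room temperature.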

Test [7] can be described thus: qHTS assay to identify small molecule agonists of the progesterone receptor (PR) signaling pathway - cell viability counter screen (AID 1346799; calls by dose curve; also: nearly all actives have a fitted effect of over 45% in size; also: potency is read from the fitted curve at half-maximal effect). In a few lines:
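Luminescence from CellTiter-Glo, added after the beta-lactamase FRET read in the same wells, gave cytotoxicity in PR-UAS-bla HEK293T cells treated with compounds for 16 hr at 37C.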

Test [8] is described as follows: qHTS assay to identify small molecule antagonists of the TGF-beta/Smad signaling pathway - cell viability counter screen (AID 1346824). Also: nearly all actives have a fitted effect of over 50% in size. Also: potency is read from the fitted curve at half-maximal effect. The essentials:
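SBE-bla HEK 293T cells, incubated overnight, then compound plus 0.25 ng/mL TGF-beta1 (stock added) for 5 hr at 37 C. Viability was read in the same wells by CellTiter-Glo luminescence after 30 min at room temperature.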

Test [9] in a line: qHTS assay to identify small molecule agonists of the TGF-beta/Smad signaling pathway (AID 1346859; active = well fitted activation curve with a large enough effect in the signal ratio in the repeat runs, not every such curve was filed as active; the % refers to the signal ratio; also: series mostly up to about 77 µM). The essentials:
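SBE-bla HEK 293T, 4,000 cells/well, plated o/n; cpd in DMSO, 5 hr, 37 C/5% CO2; B/G FRET substrate 2 hr RT; ex 405, em 460/530 nm.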

SMILES strings stand for the structures. A number with no mark means an inactive call. Results filed as inconclusive are left out. Calls of active or inactive are those of the source. Unless noted, calls follow the shape of the dose curve; as a rule, active = well fitted curve in the direction sought with a large enough effect in the repeat runs; inconclusive = weak or mixed curves; inactive = no such curve, though single readings can be large; an effect the other way counts as inactive or inconclusive.
% is scaled to controls: 0 for no effect and ±100 for the full control effect.

Thyrotropin-releasing hormone receptor (Homo sapiens), sequence (P34981 whole entry, looked up): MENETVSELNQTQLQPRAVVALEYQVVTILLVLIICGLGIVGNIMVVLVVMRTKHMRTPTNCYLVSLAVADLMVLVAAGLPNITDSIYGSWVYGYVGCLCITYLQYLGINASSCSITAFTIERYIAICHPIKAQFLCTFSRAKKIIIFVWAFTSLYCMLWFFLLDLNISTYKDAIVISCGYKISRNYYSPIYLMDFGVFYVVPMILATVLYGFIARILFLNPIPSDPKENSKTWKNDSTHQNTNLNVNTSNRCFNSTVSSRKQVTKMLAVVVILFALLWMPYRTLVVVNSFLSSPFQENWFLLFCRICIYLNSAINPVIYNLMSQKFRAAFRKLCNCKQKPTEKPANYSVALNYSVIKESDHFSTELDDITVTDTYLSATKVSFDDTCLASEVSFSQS
Progesterone receptor (Homo sapiens), sequence (P06401 whole entry, looked up): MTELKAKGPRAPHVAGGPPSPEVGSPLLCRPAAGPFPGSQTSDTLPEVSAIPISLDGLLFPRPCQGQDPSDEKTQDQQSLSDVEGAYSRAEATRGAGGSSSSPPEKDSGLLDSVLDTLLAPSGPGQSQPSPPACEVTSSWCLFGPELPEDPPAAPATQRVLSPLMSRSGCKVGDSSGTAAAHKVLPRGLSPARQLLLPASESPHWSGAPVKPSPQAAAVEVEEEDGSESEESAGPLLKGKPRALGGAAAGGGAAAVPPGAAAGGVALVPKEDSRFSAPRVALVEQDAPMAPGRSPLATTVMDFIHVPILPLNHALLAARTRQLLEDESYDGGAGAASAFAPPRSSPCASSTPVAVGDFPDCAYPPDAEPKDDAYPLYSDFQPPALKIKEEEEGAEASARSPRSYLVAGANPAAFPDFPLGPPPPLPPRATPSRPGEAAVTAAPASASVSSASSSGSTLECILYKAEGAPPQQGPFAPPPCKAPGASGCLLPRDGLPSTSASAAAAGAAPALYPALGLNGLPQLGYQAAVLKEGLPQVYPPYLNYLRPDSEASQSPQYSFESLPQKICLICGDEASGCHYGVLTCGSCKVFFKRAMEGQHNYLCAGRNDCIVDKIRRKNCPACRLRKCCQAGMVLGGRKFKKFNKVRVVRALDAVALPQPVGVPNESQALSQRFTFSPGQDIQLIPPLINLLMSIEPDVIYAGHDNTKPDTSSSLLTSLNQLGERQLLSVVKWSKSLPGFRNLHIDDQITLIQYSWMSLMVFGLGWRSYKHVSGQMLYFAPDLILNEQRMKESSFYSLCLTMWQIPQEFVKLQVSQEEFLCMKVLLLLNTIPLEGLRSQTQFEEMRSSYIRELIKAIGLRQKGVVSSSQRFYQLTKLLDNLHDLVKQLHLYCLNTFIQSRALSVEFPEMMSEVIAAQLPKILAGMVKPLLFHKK

As for `Cc1ccc(-n2nc(C(C)(C)C)cc2NC(=O)Nc2ccc(OCCN3CCOCC3)c3ccccc23)cc1`, the Potency entry in [1], in [2], in [3], in [4] and in test [5] was “inactive” throughout.
Take `On1ccccc1=S`: the figures for the Potency in test [6], in [2] and in test [7] were 0.539 µM (active), 0.605 µM (active) and 0.959 µM (active), respectively. Moreover, the Potency entry in test [8], in [3], in test [9] and in [5] was “inactive” throughout.
As for `CC(C)n1nc(-c2cc3cc(O)ccc3[nH]2)c2c(N)ncnc21`, the Potency result in test [1], in test [2], in test [7], in [8], in [3] and in test [4] was “inactive” in each case. The Potency result in test [5] was “inactive”.
Consider `O=C1Cc2cc(CCN3CCN(c4nsc5ccccc45)CC3)c(Cl)cc2N1`, for which the Potency entry in test [6], in test [2], in test [7], in test [3], in test [9] and in [4] was “inactive” each time. Also, the Potency entry in test [5] is “inactive”.
`CCCCCCCCCCCCCCCCCC[N+](C)(C)C`: the Potency is 48.7 µM (active) in [2]; 54.6 µM (active) in test [7]; 43.8 µM (active) in test [8]; 43.8 µM (active) in test [3]; 30.3 µM (active) in test [4]; 34.8 µM (active) in test [5]. Further, the Potency result in test [9] was “inactive”.
As for `CC(C)(C)C1CCC(CC2=C(O)c3ccccc3C(=O)C2=O)CC1` (configuration not stated), the Potency result in [2], in test [7], in test [8], in [3] and in test [9] was “inactive” throughout.
Regarding `CCOC(=O)c1nc(C(Cl)(Cl)Cl)n(-c2ccc(Cl)cc2Cl)n1`, the Potency in test [2] and in [7] was 61.1 µM (active) throughout. The Potency entry in test [8] and in [3] was “inactive” in each case.
As to `[O-][n+]1ccccc1SSc1cccc[n+]1[O-]`, the activation in [1] is -12.3% [at 19 µM]; in test [9], -0.0146% [at 15.8 µM]; in [5], 5.02% [at 11.8 µM]. In addition, the Potency in test [2] and in [7] was 0.116 µM (active) throughout. For the same molecule, the viability change, negative = cytotoxic in test [8] was -6.42% [at 15.8 µM]. For the same molecule, in test [3], the activity change, negative = cytotoxicity was -3.22% [at 15.8 µM]. In addition, the activity, negative = inhibition in test [4] is -2.61% [at 10.5 µM].
`COc1ccc(C(=O)/C(Br)=C\C(=O)O)cc1`: the Potency entry in test [1], in test [2], in test [3], in [9], in test [4] and in [5] was “inactive” throughout.
`CCCCCCCCCCCCCCCCCC[N+](C)(C)Cc1ccccc1`: the Potency in test [2] was 27.6 µM (active); in [7], 7.77 µM (active); in test [8] it was 49.5 µM (active); in test [3], 49.5 µM (active).
Take `CN1CCN(CCC(=O)N2c3ccccc3Sc3ccc(C(F)(F)F)cc32)CC1`: the figures for the Potency in test [2] and in test [7] were 18.8 µM (active) and 23.7 µM (active), respectively. Moreover, the Potency entry in [8], in [3], in test [9], in test [4] and in test [5] was “inactive” in each case.
Turning to `Cn1cc(C(=O)[C@@H]2CCc3nc[nH]c3C2)c2ccccc21`, the Potency entry in test [1], in [8], in test [3], in test [9] and in [5] was “inactive” throughout. For the same molecule, in test [2], the Potency is 23.7 µM (active).
Turning to `Cc1cc(C2CCCCC2)n(O)c(=O)c1`, in test [6], the Potency was 3.35 µM (active). In addition, the Potency result in [2], in [7], in [8], in [3] and in [9] was “inactive” in each case.
For `Cc1cc(O)c2ccccc2c1O`, the Potency in test [6] is 23.7 µM (active); in [8], 19 µM (active); in test [3], 23.9 µM (active). Also, the Potency entry in test [4] and in test [5] was “inactive” each time.
Take `CN(C)c1ccc(SC#N)cc1`: the Potency entry in test [1], in test [2], in [7], in test [8], in test [3] and in test [9] was “inactive” each time. Besides, the Potency result in [4] and in test [5] was “inactive” in each case.
In the case of `CCOC(=O)/C=C(C)/C=C/C=C(C)/C=C/c1c(C)cc(OC)c(C)c1C`, the Potency result in test [1], in [7], in test [8] and in [3] was “inactive” throughout.
For the molecule `Cc1oc(-c2ccccc2)nc1CCC(=O)c1ccc(CC2SC(=O)NC2=O)cc1` (configuration not stated), the Potency result in test [1], in [2], in test [8], in test [3], in test [4] and in test [5] was “inactive” in each case.
With `Cc1[nH]cnc1C[C@H]1CCc2c(C)c3ccccc3n2C1=O`, in test [6], the Potency was 37.6 µM (active). For the same molecule, the Potency result in test [3], in [9], in test [4] and in test [5] was “inactive” throughout.
As to `CC(C)CCCCCCCCCCCCCCC(=O)O`, the Potency result in [1], in test [2], in test [8], in test [3], in test [9] and in test [5] was “inactive” each time.
On to `CCCCCCCCCCn1cc[n+](CCCCCCCCCC)c1C`, for which the Potency result in test [1], in test [9], in test [4] and in test [5] was “inactive” throughout. Further, the Potency was 21.7 µM (active) in test [2], 30.7 µM (active) in test [7], 24.6 µM (active) in test [8] and 21.9 µM (active) in [3].
Take `CCc1cc(SCc2sc(-c3ccc(C(F)(F)F)cc3)nc2CN2CCN(c3ccc(OC)cc3)CC2)ccc1OCC(=O)O`: the Potency in test [6] was 24.3 µM (active); in [2], 4.86 µM (active); in test [7], 6.11 µM (active).
Regarding `Oc1c(Cl)cc(Cl)c2cccnc12`, the Potency result in test [1], in test [3], in test [4] and in test [5] was “inactive” throughout.
Consider `CCC(C)Nc1ccc(NC(C)CC)cc1` (configuration not stated), for which the results for the Potency in [6], in test [8] and in test [3] were 55.5 µM (active), 25 µM (active) and 39.7 µM (active), respectively. The Potency entry in [4] and in test [5] was “inactive” throughout.
As to `COc1cc(/C=C/C(=O)O[C@H]2CC[C@]34C[C@]35CC[C@]3(C)[C@@H]([C@H](C)CCC=C(C)C)CC[C@@]3(C)[C@@H]5CC[C@H]4C2(C)C)ccc1O`, the Potency entry in test [1], in test [2], in [7], in test [8], in test [3] and in test [9] was “inactive” each time. Moreover, the Potency entry in test [5] was “inactive”.
As for `CO[Si](CCCNc1ccccc1)(OC)OC`, the Potency entry in test [1], in test [2], in [7], in test [8], in test [3] and in [9] was “inactive” in each case. Also, the Potency entry in [5] is “inactive”.

The record behind these values is PubChem BioAssay (Tox21).
